This note sets out measurements from PubChem BioAssay AID504357 (The Scripps Research Institute Molecular Screening Center, 2011).

Structures are written as SMILES. In all, about 340,000 compounds went through this assay and about 700 (0.21%) were called active. No stated cut-off is given here; in the data, active means inhibition above about 22% (passing the limit was not always enough); inactive means the rest. The full list was thinned out, with actives kept by preference.

The target of the assay is Mu-type opioid receptor (Homo sapiens) + Delta-type opioid receptor (Homo sapiens) (UniProt P35372+P41143). As to the kind of experiment: inverse agonists of MOR-DOR heterodimerization, primary screen, cell-based, luminescence (AID 504357).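 Further: 0% = cells with DMSO and 100% = wells without cells with DMSO.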 As to conditions: cell-based MOR-DOR heterodimer luminescence, inverse agonism; at 9.3 µM; hits give high values.
Mu-type opioid receptor (Homo sapiens) + Delta-type opioid receptor (Homo sapiens), sequence (P35372 whole entry, looked up): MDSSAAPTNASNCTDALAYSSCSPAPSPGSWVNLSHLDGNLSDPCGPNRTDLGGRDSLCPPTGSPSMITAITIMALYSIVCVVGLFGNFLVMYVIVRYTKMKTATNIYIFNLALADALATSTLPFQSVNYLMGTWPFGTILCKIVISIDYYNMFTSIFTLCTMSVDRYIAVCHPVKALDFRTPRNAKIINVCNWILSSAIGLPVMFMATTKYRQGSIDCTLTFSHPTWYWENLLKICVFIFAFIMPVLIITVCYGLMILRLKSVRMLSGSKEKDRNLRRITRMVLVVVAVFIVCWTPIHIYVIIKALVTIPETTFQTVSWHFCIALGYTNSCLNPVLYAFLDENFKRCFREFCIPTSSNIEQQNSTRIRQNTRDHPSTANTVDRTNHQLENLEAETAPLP
Mu-type opioid receptor (Homo sapiens) + Delta-type opioid receptor (Homo sapiens), sequence (P41143 whole entry, looked up): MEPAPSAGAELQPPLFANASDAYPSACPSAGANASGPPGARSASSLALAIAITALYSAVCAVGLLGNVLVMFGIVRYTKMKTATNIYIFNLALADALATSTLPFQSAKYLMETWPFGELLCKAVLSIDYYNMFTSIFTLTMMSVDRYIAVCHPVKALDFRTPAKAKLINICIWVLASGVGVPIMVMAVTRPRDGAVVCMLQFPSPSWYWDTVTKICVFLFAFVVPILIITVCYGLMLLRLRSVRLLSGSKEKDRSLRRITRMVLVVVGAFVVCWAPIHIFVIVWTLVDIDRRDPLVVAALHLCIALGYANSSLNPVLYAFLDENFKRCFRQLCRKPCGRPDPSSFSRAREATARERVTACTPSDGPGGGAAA
In the case of `CCOC(=O)c1c(N)n(Cc2ccccc2)c2nc3ccccc3nc12`, the inhibition was 37% (active).
Then `CC(C)(C)c1ccc(OC(=O)N2CCCCC2)cc1`, with -27.7% (inactive).
As to `CNCC(O)c1cc(F)c(OCc2ccccc2)c(OCc2ccccc2)c1F` (stereo not given), the inhibition was -9.33% (inactive).
Then `Clc1ccc2nc3c(c(-c4ccccc4)c2c1)CNCC3`, with 8.41% (inactive); and `COC(=O)C1=C(c2ccc(F)cc2OCc2ccccc2)C[C@@H]2CC[C@H]1N2C(=O)NCc1ccc2[nH]ccc2c1`, with -2.75% (inactive).
Then `CC/C(=N\NC(=O)c1ccccc1O)c1c(O)n(Cc2ccccc2)c(=O)[nH]c1=O`, with 9.92% (inactive); and `CCOC(=O)c1c(N)n(CCN2CCOCC2)c2nc3ccccc3nc12`, with 30.9% (active).
As for `CC1=CC(=Cc2sc3ccccc3[n+]2C)C=C(C)O1`, the figure is 17.5% (active); as for `CCC(=O)CC(c1ccc([N+](=O)[O-])cc1)c1c(O)c2ccccc2oc1=O` (stereo not given), 14.4% (inactive).
Turning to `Cc1nn(-c2ccccc2)c(C)c1NC(=O)COC(=O)Cc1ccccc1`, the inhibition was 21% (inactive).
As for `CCc1nnc(NS(=O)(=O)c2ccc(N=Cc3c(O)n(-c4ccccc4)c(=O)[nH]c3=O)cc2)s1`, the figure is 14.4% (inactive); as for `CN(C)CC1CCCCC1=O` (stereo not given), 10.9% (inactive); as for `CC(=NCc1ccc2c(c1)OCO2)c1c(O)[nH]c(=O)[nH]c1=O`, -10.5% (inactive).
Consider `O=C(NC(c1ccc(Cl)cc1)P(=O)(Oc1ccccc1)Oc1ccccc1)OCc1ccccc1` (stereo not given), for which the inhibition is -3.43% (inactive).
As for `COc1cc(Cn2c(N)c(C(=O)NCc3ccco3)c3nc4ccccc4nc32)cc(OC)c1OC`, the figure is 1.03% (inactive); as for `CC(=O)OC1C2(CC3N4C(=O)C5(CO)SSC4(CC31O)C(=O)N5C)OC(C)C(C)(C)C2=O` (stereo not given), 102% (active); as for `CN(C)S(=O)(=O)c1cc(C(=O)N2CCC(C(=O)O)(c3ccccc3)CC2)ccc1Cl`, 19.2% (inactive).
As for `CC(C)Nc1nc(Cl)nc(NC(C)C)n1`, the figure is 6.88% (inactive).
Then `CCC(=O)OC(Cc1ccccc1)(c1ccccc1)C(C)CN(C)C` (stereo not given), with 8.03% (inactive); and `O=C(OCCN1CCOCC1)C1(c2ccccc2)CCCC1`, with 1.05% (inactive).
